# Measured values as given in PubChem BioAssay (NCI).
# Compounds without any hit were thinned out: in the full panel of roughly 79,000, 15% have a hit. Unmarked numbers belong to inactive results. Active and inactive are the calls of the source. Cut-off read from the data, not from the text of the source: active = growth inhibition above about 70%; inactive = the rest.
# Assays:
# [1] = NCI Yeast Anticancer Drug Screen. Data for the rad52 strain (AID 147);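 note: 0% = growth of vehicle-treated control cultures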; details: S. cerevisiae rad52 mutant growth inhibition, stronger effect = higher value
# Procedure, shortened: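 Genetically altered yeast (DNA damage repair defect) treated with compound; inhibition calculated relative to vehicle.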
# [2] = NCI Yeast Anticancer Drug Screen. Data for the wt1 strain (AID 149);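 note: 0% = growth of vehicle-treated wt1 cultures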; details: S. cerevisiae wt1 strain (SPY 50644) growth inhibition, stronger effect = higher value
# Procedure, shortened: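 wt1 strain grown with compound or vehicle; inhibition taken from the growth difference.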
# [3] = NCI Yeast Anticancer Drug Screen. Data for the rad50EPP+ strain (AID 151);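 note: 0% = growth of vehicle-treated control cultures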; details: S. cerevisiae rad50 mutant strain, stronger effect = higher value
# Procedure, shortened: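 Strain rad50EPP+; compound exposure; % growth inhibition vs vehicle.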
# [4] = NCI Yeast Anticancer Drug Screen. Data for the mgt1 strain (AID 153); details: S. cerevisiae mgt1 mutant growth inhibition, stronger effect = higher value
# Procedure, shortened: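 Read-out: yeast growth inhibition vs vehicle control. Strain mgt1, drawn from a panel altered in DNA damage repair or cell cycle control.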
# [5] = NCI Yeast Anticancer Drug Screen. Data for the rad50 strain (AID 155);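 note: 0% = growth of vehicle-only cultures of the same strain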; details: S. cerevisiae rad50 strain growth inhibition, stronger effect = higher value
# Procedure, shortened: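 DNA repair mutant yeast, compound exposure, growth read-out; inhibition is taken relative to vehicle.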
# [6] = NCI Yeast Anticancer Drug Screen. Data for the mec2-1 strain (AID 157); details: S. cerevisiae mec2-1 strain, stronger effect = higher value
# Procedure, shortened: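 Cells of the genetically defined mec2-1 yeast strain are incubated with test compound. Inhibition of growth is calculated against vehicle-treated controls.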
# [7] = NCI Yeast Anticancer Drug Screen. Data for the rad14 strain (AID 159);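 note: 0% = growth of vehicle-treated control cultures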; details: S. cerevisiae rad14 strain growth inhibition, stronger effect = higher value
# Procedure, shortened: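 DNA repair-defective yeast, compound-exposed; % growth inhibition derived by comparison with vehicle-treated controls.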
# [8] = NCI Yeast Anticancer Drug Screen. Data for the sgs1 mgt1 strain (AID 161);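 note: 0% = growth of cultures given vehicle only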; details: S. cerevisiae sgs1 mgt1 strain, stronger effect = higher value
# Procedure, shortened: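 Mutant yeast exposed to compound; growth scored against vehicle-only wells.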
# [9] = NCI Yeast Anticancer Drug Screen. Data for the CLN2oe strain (AID 163);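 note: 0% = growth of vehicle-only control cultures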; details: S. cerevisiae CLN2oe strain, stronger effect = higher value
# Procedure, shortened: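 Strain altered in cell-cycle control, incubated with compound; growth compared to solvent-treated controls.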
# [10] = NCI Yeast Anticancer Drug Screen. Data for the cln2 rad14 strain (AID 165);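 note: 0% = growth equal to vehicle treated cultures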; details: S. cerevisiae cln2 rad14 strain, stronger effect = higher value
# Procedure, shortened: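 The screen exposed genetically defined yeast (cln2 rad14) to test compounds and scored growth inhibition relative to vehicle-treated controls.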
# [11] = NCI Yeast Anticancer Drug Screen. Data for the bub3 strain (AID 167); details: S. cerevisiae bub3 mutant strain, stronger effect = higher value
# Procedure, shortened: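 In this screen, a yeast mutant lacking normal mitotic checkpoint function is challenged with compound. Relative growth versus vehicle gives the inhibition value.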
# [12] = NCI Yeast Anticancer Drug Screen. Data for the wt2 strain (AID 169);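 note: 0% = growth of vehicle-treated yeast cultures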; details: S. cerevisiae wt2 strain growth inhibition, stronger effect = higher value
# Procedure, shortened: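 Steps: yeast strain treated with compound; growth recorded; inhibition calculated relative to cultures given vehicle alone.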
# [13] = NCI Yeast Anticancer Drug Screen. Data for the mlh1 strain (AID 171);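 note: 0% = growth of vehicle-treated control cultures of the same strain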; details: S. cerevisiae mlh1 strain growth inhibition, stronger effect = higher value
# Procedure, shortened: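 Yeast screen: mutant strain plus compound, growth scored against vehicle control wells.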
# [14] = NCI Yeast Anticancer Drug Screen. Data for the sgs1 strain (AID 173);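 note: 0% = growth of vehicle-only control cultures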; details: S. cerevisiae sgs1 mutant, stronger effect = higher value
# Procedure, shortened: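 Inhibition of yeast growth served as the measure. The mutant strain was treated with each compound, and growth was normalised to cultures receiving vehicle alone.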
# [15] = NCI Yeast Anticancer Drug Screen. Data for the mlh1 rad18 strain (AID 175); details: S. cerevisiae mlh1 rad18 strain growth inhibition, stronger effect = higher value
# Procedure, shortened: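 Compound-treated yeast growth, normalised to vehicle controls. Strain bears defined DNA repair mutations.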
# [16] = NCI Yeast Anticancer Drug Screen. Data for the rad18 strain (AID 177); details: S. cerevisiae rad18 mutant growth inhibition, stronger effect = higher value
# Procedure, shortened: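 Inhibition values reflect reduced yeast growth compared with vehicle-treated controls, using a strain engineered with a DNA damage repair defect.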
# [17] = at 5.0 µM (retest, dose inferred, filed as 0.5)
# [18] = at 50.0 µM (retest, dose inferred, filed as 5.0)
compound,measurement,setting,value
COc1ccc(NC(=S)N/N=C(\c2ccccc2)c2ccccn2)cc1,growth inhibition,[1]; at 1.2 µM,-3%
same,growth inhibition,[1]; at 3.7 µM,-3%
same,growth inhibition,[1]; at 11.0 µM,-3%
same,growth inhibition,[1]; at 33.0 µM,59%
same,growth inhibition,[1]; at 100.0 µM,96% (active)
same,growth inhibition,[2]; at 1.2 µM,-4%
same,growth inhibition,[2]; at 3.7 µM,-3%
same,growth inhibition,[2]; at 11.0 µM,-3%
same,growth inhibition,[2]; at 33.0 µM,50%
same,growth inhibition,[2]; at 100.0 µM,95% (active)
same,growth inhibition,[3]; at 1.2 µM,0%
same,growth inhibition,[3]; at 3.7 µM,4%
same,growth inhibition,[3]; at 11.0 µM,5%
same,growth inhibition,[3]; at 33.0 µM,3%
same,growth inhibition,[3]; at 100.0 µM,55%
same,growth inhibition,[4]; at 1.2 µM,-1%
same,growth inhibition,[4]; at 3.7 µM,-6%
same,growth inhibition,[4]; at 11.0 µM,8%
same,growth inhibition,[4]; at 33.0 µM,52%
same,growth inhibition,[4]; at 100.0 µM,95% (active)
same,growth inhibition,[5]; at 1.2 µM,0%
same,growth inhibition,[5]; at 3.7 µM,1%
same,growth inhibition,[5]; [17],12%
same,growth inhibition,[5]; at 11.0 µM,-34%
same,growth inhibition,[5]; at 33.0 µM,59%
same,growth inhibition,[5]; [18],89% (active)
same,growth inhibition,[5]; at 50.0 µM,68.1%
same,growth inhibition,[5]; at 100.0 µM,95% (active)
same,growth inhibition,[6]; at 1.2 µM,0%
same,growth inhibition,[6]; at 3.7 µM,-7%
same,growth inhibition,[6]; [17],13%
same,growth inhibition,[6]; at 11.0 µM,-5%
same,growth inhibition,[6]; at 33.0 µM,61%
same,growth inhibition,[6]; [18],75% (active)
same,growth inhibition,[6]; at 50.0 µM,74.7% (active)
same,growth inhibition,[6]; at 100.0 µM,95% (active)
same,growth inhibition,[7]; at 1.2 µM,-4%
same,growth inhibition,[7]; at 3.7 µM,-4%
same,growth inhibition,[7]; at 11.0 µM,-6%
same,growth inhibition,[7]; at 33.0 µM,65%
same,growth inhibition,[7]; at 100.0 µM,95% (active)
same,growth inhibition,[8]; [17],-34%
same,growth inhibition,[8]; [18],91% (active)
same,growth inhibition,[8]; at 50.0 µM,78.3% (active)
same,growth inhibition,[9]; at 1.2 µM,-1%
same,growth inhibition,[9]; at 3.7 µM,-4%
same,growth inhibition,[9]; at 11.0 µM,-4%
same,growth inhibition,[9]; at 33.0 µM,55%
same,growth inhibition,[9]; at 100.0 µM,95% (active)
same,growth inhibition,[10]; [17],33%
same,growth inhibition,[10]; [18],88% (active)
same,growth inhibition,[10]; at 50.0 µM,79.2% (active)
same,growth inhibition,[11]; at 1.2 µM,-6%
same,growth inhibition,[11]; at 3.7 µM,4%
same,growth inhibition,[11]; [17],35%
same,growth inhibition,[11]; at 11.0 µM,4%
same,growth inhibition,[11]; at 33.0 µM,-4%
same,growth inhibition,[11]; [18],90% (active)
same,growth inhibition,[11]; at 50.0 µM,83.9% (active)
same,growth inhibition,[11]; at 100.0 µM,66%
same,growth inhibition,[12]; at 1.2 µM,-4%
same,growth inhibition,[12]; at 3.7 µM,-4%
same,growth inhibition,[12]; at 11.0 µM,-3%
same,growth inhibition,[12]; at 33.0 µM,53%
same,growth inhibition,[12]; at 100.0 µM,96% (active)
same,growth inhibition,[13]; at 1.2 µM,-4%
same,growth inhibition,[13]; at 3.7 µM,-4%
same,growth inhibition,[13]; at 11.0 µM,-2%
same,growth inhibition,[13]; at 33.0 µM,60%
same,growth inhibition,[13]; at 100.0 µM,94% (active)
same,growth inhibition,[14]; at 1.2 µM,-5%
same,growth inhibition,[14]; at 3.7 µM,-4%
same,growth inhibition,[14]; at 11.0 µM,0%
same,growth inhibition,[14]; at 33.0 µM,52%
same,growth inhibition,[14]; at 100.0 µM,97% (active)
same,growth inhibition,[15]; [17],55%
same,growth inhibition,[15]; [18],90% (active)
same,growth inhibition,[15]; at 50.0 µM,83.7% (active)
same,growth inhibition,[16]; at 1.2 µM,-3%
same,growth inhibition,[16]; at 3.7 µM,0%
same,growth inhibition,[16]; at 11.0 µM,-2%
same,growth inhibition,[16]; at 33.0 µM,51%
same,growth inhibition,[16]; at 100.0 µM,95% (active)
CN1Cc2ccccc2/C=C\c2ccccc21,growth inhibition,[1]; at 1.2 µM,-3%
same,growth inhibition,[1]; at 3.7 µM,-4%
same,growth inhibition,[1]; at 11.0 µM,-1%
same,growth inhibition,[1]; at 33.0 µM,25%
same,growth inhibition,[1]; at 100.0 µM,39%
same,growth inhibition,[2]; at 1.2 µM,-3%
same,growth inhibition,[2]; at 3.7 µM,-2%
same,growth inhibition,[2]; at 11.0 µM,-3%
same,growth inhibition,[2]; at 33.0 µM,-4%
same,growth inhibition,[2]; at 100.0 µM,7%
same,growth inhibition,[3]; at 1.2 µM,0%
same,growth inhibition,[3]; at 3.7 µM,9%
same,growth inhibition,[3]; at 11.0 µM,23%
same,growth inhibition,[3]; at 33.0 µM,36%
same,growth inhibition,[3]; at 100.0 µM,71% (active)
same,growth inhibition,[4]; at 1.2 µM,0%
same,growth inhibition,[4]; at 3.7 µM,-3%
same,growth inhibition,[4]; at 11.0 µM,-1%
same,growth inhibition,[4]; at 33.0 µM,7%
same,growth inhibition,[4]; at 100.0 µM,22%
same,growth inhibition,[5]; at 1.2 µM,-6%
same,growth inhibition,[5]; at 3.7 µM,-10%
same,growth inhibition,[5]; [17],-123%
same,growth inhibition,[5]; at 11.0 µM,-1%
same,growth inhibition,[5]; at 33.0 µM,49%
same,growth inhibition,[5]; [18],92% (active)
same,growth inhibition,[5]; at 50.0 µM,24.8%
same,growth inhibition,[5]; at 100.0 µM,64%
same,growth inhibition,[6]; at 1.2 µM,1%
same,growth inhibition,[6]; at 3.7 µM,2%
same,growth inhibition,[6]; [17],-47%
same,growth inhibition,[6]; at 11.0 µM,1%
same,growth inhibition,[6]; at 33.0 µM,1%
same,growth inhibition,[6]; [18],67%
same,growth inhibition,[6]; at 50.0 µM,34.3%
same,growth inhibition,[6]; at 100.0 µM,-3%
same,growth inhibition,[7]; at 1.2 µM,-3%
same,growth inhibition,[7]; at 3.7 µM,-2%
same,growth inhibition,[7]; at 11.0 µM,1%
same,growth inhibition,[7]; at 33.0 µM,14%
same,growth inhibition,[7]; at 100.0 µM,43%
same,growth inhibition,[8]; [17],-57%
same,growth inhibition,[8]; [18],90% (active)
same,growth inhibition,[8]; at 50.0 µM,-5.4%
same,growth inhibition,[9]; at 1.2 µM,0%
same,growth inhibition,[9]; at 3.7 µM,2%
same,growth inhibition,[9]; at 11.0 µM,3%
same,growth inhibition,[9]; at 33.0 µM,2%
same,growth inhibition,[9]; at 100.0 µM,3%
same,growth inhibition,[10]; [17],-57%
same,growth inhibition,[10]; [18],18%
same,growth inhibition,[10]; at 50.0 µM,-30.4%
same,growth inhibition,[11]; at 1.2 µM,-2%
same,growth inhibition,[11]; at 3.7 µM,-1%
same,growth inhibition,[11]; [17],-66%
same,growth inhibition,[11]; at 11.0 µM,1%
same,growth inhibition,[11]; at 33.0 µM,12%
same,growth inhibition,[11]; [18],87% (active)
same,growth inhibition,[11]; at 50.0 µM,-15.8%
same,growth inhibition,[11]; at 100.0 µM,35%
same,growth inhibition,[12]; at 1.2 µM,0%
same,growth inhibition,[12]; at 3.7 µM,1%
same,growth inhibition,[12]; at 11.0 µM,0%
same,growth inhibition,[12]; at 33.0 µM,-4%
same,growth inhibition,[12]; at 100.0 µM,25%
same,growth inhibition,[13]; at 1.2 µM,9%
same,growth inhibition,[13]; at 3.7 µM,1%
same,growth inhibition,[13]; at 11.0 µM,-1%
same,growth inhibition,[13]; at 33.0 µM,-3%
same,growth inhibition,[13]; at 100.0 µM,33%
same,growth inhibition,[14]; at 1.2 µM,2%
same,growth inhibition,[14]; at 3.7 µM,3%
same,growth inhibition,[14]; at 11.0 µM,2%
same,growth inhibition,[14]; at 33.0 µM,23%
same,growth inhibition,[14]; at 100.0 µM,58%
same,growth inhibition,[15]; [17],-109%
same,growth inhibition,[15]; [18],89% (active)
same,growth inhibition,[15]; at 50.0 µM,22.6%
same,growth inhibition,[16]; at 1.2 µM,0%
same,growth inhibition,[16]; at 3.7 µM,2%
same,growth inhibition,[16]; at 11.0 µM,15%
same,growth inhibition,[16]; at 33.0 µM,47%
same,growth inhibition,[16]; at 100.0 µM,78% (active)
